The text below walks through data of the supplement of paper PMC11634586.

Structures can show the parent of a compound that is named as a salt. Values without a mark were called inactive.

The subject of the assay is NCI-H1688. Briefly: inhibition of cell viability relative to untreated control (fraction); higher = stronger growth inhibition, active = 0.5 or more. Conditions: 30 µM; 24 h. An outline of the steps: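 After seeding at 3 × 10^3 cells/well in 96-well plates and a 24 h wait, NCI-H1688 small cell lung cancer cells received a natural compound library (TargetMol) at 30 µM for 24 h, kept at 37°C with 5% CO2. Triplicate readings of Cell Counting Kit-8 absorbance at 450 nm measured viability. Each value is the inhibition of cell viability as a fraction, derived from viability normalised to untreated cells.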

Turning to `CCCCOC(=O)c1ccc(O)cc1` [Butylparaben], the “inhibition of cell viability” value was 0.197.

Take `O=C1C[C@@H](c2ccccc2)Oc2cc(O)cc(O)c21` [Pinocembrin]: the “inhibition of cell viability” value was -0.374.

For the compound `CNC1CCCN(c2c(F)cc3c(=O)c(C(=O)O)cn(C4CC4)c3c2OC)C1` (stereo unspecified) [Balofloxacin], the “inhibition of cell viability” value was 0.118.

Regarding `N[C@H]1C(O)O[C@H](CO)[C@@H](O)[C@@H]1O` (stereo partly specified) [Glucosamine sulfate], the “inhibition of cell viability” value was 0.381.

For `O=C(O)CCCCCCCC(O)C(O)CCCCCCO` (stereo unspecified) [Aleuritic Acid], the “inhibition of cell viability” value is -0.54.

Regarding `Oc1ccc(CC2NCCc3cc(O)c(O)cc32)cc1` (stereo unspecified) [Demethyl], the “inhibition of cell viability” value was 0.182.

As to `COc1ccc(-c2oc3c(CC=C(C)C)c(O[C@@H]4O[C@H](CO)[C@@H](O)[C@H](O)[C@H]4O)cc(O)c3c(=O)c2O[C@@H]2O[C@@H](C)[C@H](O)[C@@H](O)[C@H]2O)cc1` [Icariin], the “inhibition of cell viability” value is 0.041.

In the case of `COC(=O)C1=CC[C@@]23CC[C@@H]([C@@](C)(/C=C/C=C(\C)C(=O)O)OC2=O)[C@@]3(OC(C)=O)CC1` [Pseudolaric Acid B], the “inhibition of cell viability” value was 0.813 (active).

With `OC[C@H]1O[C@@H](Oc2cc(O)cc(/C=C/c3ccc(O)cc3)c2)[C@H](O)[C@@H](O)[C@@H]1O` [Piceid], the “inhibition of cell viability” value is 0.175.

Regarding `O=C(O)c1cc(O)c(O)c(O)c1` [Gallic acid], the “inhibition of cell viability” value is 0.44.

In the case of `C/C(=C\C(=O)OCCCCCCCCC(=O)O)C[C@@H]1OC[C@H](C[C@@H]2O[C@H]2[C@@H](C)[C@H](C)O)[C@@H](O)[C@H]1O` [Mupirocin], the “inhibition of cell viability” value was 0.0375.
